Source: PubChem BioAssay (National Center for Advancing Translational Sciences (NCATS))
Giardia kill = Giardia lamblia killing | Giardia lamblia trophozoite viability | activity change, % at 7.66 µM, hits read low | hit rate 0.15% among 340,000; in the data active means activity change below about -80%; inconclusive means between about -30% and that limit;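 further: parasites exposed to compound for two days anaerobically before the ATP read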
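ATP-content bioluminescence gauges trophozoite survival. Cells (100/well) receive compound and incubate anaerobically for 48 hrs at 37 deg C; detection reagent follows for 15-30 min at room temperature.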
KB-3-1 cytotox = KB-3-1 parental cell cytotoxicity; hit rate 1.4% among 400,000; Potency, µM (series often up to 46.1 µM), actives largely listed as cytotoxic; KB-3-1 viability, CellTiter-Glo ATP luminescence, 72 h; further: potency means the concentration at half of the fitted maximal effect; nearly all actives have a fitted effect of over 60% in size
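Screening of KB-3-1 cells (DMEM, 10% FBS, phenol-red free) ran from lowest to highest compound concentration; after 72 h at 37 °C viability was read luminescently and curves fitted.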
KB-V1 cytotox = kills drug-selected multidrug resistant KB-V1 cells. KB-V1 MDR cells viability, CellTiter-Glo, 72 h. Potency, µM (highest dose often 46.1 µM), actives largely listed as cytotoxic. hit rate 3.4% among 400,000; further: potency means the concentration at half of the fitted maximal effect; nearly all actives have a fitted effect of over 60% in size
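Cells of the MDR subline KB-V1 are plated, dosed with compound at multiple concentrations, and incubated 72 h at 37 degrees C; CellTiter-Glo is then added and luminescence read after 10 min.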
PI4K2A inh = inhibitors of human PI4K2A; AID 1346378; purified PI4K2A, ADP-Glo luminescence, 1 h; active compounds read low; Q9BTU6; hit rate 0.13% among 420,000; activity change, negative = inhibition, % at 76.9 µM; in the data active means activity change below about -50%; inconclusive means mostly about -30% to -49%;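 further: -100% = wells without enzyme as full effect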
Target sequence (Q9BTU6 whole entry, looked up): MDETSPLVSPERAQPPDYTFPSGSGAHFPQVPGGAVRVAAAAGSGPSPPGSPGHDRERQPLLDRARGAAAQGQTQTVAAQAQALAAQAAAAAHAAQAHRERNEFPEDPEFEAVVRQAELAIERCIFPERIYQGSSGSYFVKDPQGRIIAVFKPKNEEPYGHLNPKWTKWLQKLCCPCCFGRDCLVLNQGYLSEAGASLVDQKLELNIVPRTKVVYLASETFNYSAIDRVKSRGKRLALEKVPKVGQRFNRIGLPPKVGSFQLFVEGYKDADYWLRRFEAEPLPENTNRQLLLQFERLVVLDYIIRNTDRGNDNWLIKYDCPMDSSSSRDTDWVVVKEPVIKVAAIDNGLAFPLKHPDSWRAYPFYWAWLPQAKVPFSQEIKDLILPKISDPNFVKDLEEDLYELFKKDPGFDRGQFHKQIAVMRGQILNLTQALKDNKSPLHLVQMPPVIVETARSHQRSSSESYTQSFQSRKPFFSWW
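ADP-Glo luminescence measured ADP generated by PI4K2A enzyme (4 ug/mL before mixing) with 1.2 mM PI substrate (pre-mix) and 300 microM ATP (pre-mix). Tris pH7.5 buffer with MgCl2, Triton X-100; 1 h reaction at ambient temperature.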
A549 tox = counter-screen for Nrf2 inhibitors: cytotoxicity in A549 cells. A549 ARE-Fluc cells, CellTiter-Fluor viability, 18-24 h. Potency, µM (top dose mostly 46 µM), inactives show top-dose activity change, negative = cytotoxicity, hits mostly inhibitors. hit rate 0.16% among 390,000; further: potency means the concentration at half of the fitted maximal effect
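Cytotoxicity counterscreen: CellTiter-Fluor fluorescence was measured in A549 ARE_Fluc cells after 18-24 h of compound exposure in a concentration series. The subsequent BugLite luminescent read reports ARE-luciferase activity.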
Nrf2 block = Nrf2 pathway inhibition; A549 ARE-Fluc reporter, luciferase luminescence, 18-24 h; Potency, µM (doses to about 46 µM), inactives show at the top dose activity change, negative = inhibition, hits mostly inhibitors; hit rate 2.1% among 360,000; AID 504444; further: potency means the concentration at half of the fitted maximal effect; nearly all actives have a fitted effect of over 60% in size
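Two sequential reads on A549 ARE_Fluc cells exposed to compound for 18-24 h: a CellTiter-Fluor fluorescence read for viability, then a luciferase luminescence read for Nrf2/ARE activity.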
Numbers without * were called inactive; i = inactive; ? = inconclusive; / = no result shown. In the library only some 5.7% were active in any assay of this set; here they are far more common. Unless noted, the call rests on the fitted dose curve; in most records, active means well fitted curve in the direction sought with a large enough effect; inconclusive means small, poorly fitted or top-dose-only effect, or another doubt; inactive means no such curve, though single readings can be large; an effect the other way counts as inactive or inconclusive. Unless noted, on the % scale 0 is the no-effect control and ±100 the full control effect.

SMILES | Giardia kill | KB-3-1 cytotox | KB-V1 cytotox | PI4K2A inh | A549 tox | Nrf2 block
Cc1ccc(S(=O)(=O)Nc2cccc(Cl)c2)cc1NC(=O)c1cccnc1 | -6 | i | i | -6 | -1% | -24%
COc1ccc(NC(=O)CN2C(=O)c3cccnc3Sc3ccccc32)cc1OC | / | i | i | -4 | -4% | 26%
CCN(CC)CCCNC(=O)c1ccc2c(c1)N(Cc1c(F)cccc1Cl)C(=O)c1ccccc1S2 | / | ? | i | -9 | 1% | 13%
O=C(NCc1ccccc1)C1(C(F)(F)F)CC(CCCO)CCCO1 (stereo not given) | 0 | i | i | -1 | 2% | 1%
COC(=O)C1=C(C)Nc2nnnn2C1c1ccccc1Cl (stereo not given) | 5 | i | i | -3 | 0% | /
COc1ccc2c3n([n+]([O-])c2c1)CCN=C3c1ccc(C)cc1 | -90* | i | i | 1 | -2% | 10%
CC1C(=O)N(Cc2cn(CC3CCCCC3)nn2)CCS(=O)(=O)N1Cc1ccc(-c2ccc(Cl)cc2)cc1 (stereo not given) | / | ? | 18µM* | 0 | / | /
COc1ccc2nc(NC(=O)c3ccccc3C(=O)O)sc2c1 | -15 | i | i | 5 | 0% | -15%
COc1ccc(-c2c(Cc3ccccc3)nc(NC(=O)c3ccccc3)n2C)cc1 | / | / | / | -1 | / | /
O=C(C1CCN(S(=O)(=O)c2ccc(-n3cnnn3)cc2)CC1)N1CCCCC1 | 16 | ? | ? | -5 | -2% | 13µM*
Cc1ccc(S(=O)(=O)n2ccc(-c3c(-c4ccc(F)cc4)noc3C)n2)cc1 | / | / | / | -1 | / | /
COC(=O)Nc1sc2c(c1C(=O)NC1CC1)CCCCCC2 | 0 | i | 23µM* | 1 | -9% | 7%
COc1ccc(N(CC(O)Cn2c3ccccc3c3ccccc32)S(=O)(=O)c2ccccc2)cc1 (stereo not given) | 2 | ? | 23µM* | -4 | -21% | /
CC(C)(CN1CCNCC1)NS(=O)(=O)c1ccc(Cl)cc1 | 16 | 21µM* | i | 1 | -4% | 9%
Cn1cccc1Cc1nnc(SCC(=O)NCc2ccccc2)n1-c1ccc(F)cc1 | 4 | i | ? | -1 | -12% | -5%
COc1ccccc1NC(=O)CSc1nc2ccccc2n1C(C)=O | 5 | i | 16µM* | 7 | -30% | ?
OC(COCC1CC=CCC1)Cn1cnc2ccccc21 (stereo not given) | 23 | i | i | 2 | 6% | ?
COc1ccc(S(=O)(=O)N2CCN(CC(=O)Nc3cc(OC)cc(OC)c3)CC2)cc1 | 3 | i | i | 2 | -4% | -20%
COc1cc2c(NC3CCN(C)CC3)nc(N3CCN(C)CC3)nc2cc1OCCCN(C)C | / | ? | i | / | / | /
COC(=O)c1ccc(N)cc1O | -16 | i | i | -2 | -12% | 1%
COc1ccc([C@H]2CC(=O)C=C(c3cc(C=O)ccc3OC)C2)cc1 | -12 | 16µM* | ? | 3 | 0% | 9%
O=[N+]([O-])c1nn(-c2ccc3c(c2)OCCO3)n(O)c1=NC1CCCCCC1 | ? | i | 16µM* | 7 | -20% | 4%
Cc1ccc(OCCCCn2ccnc2)c(Cl)c1 | 4 | i | 21µM* | 0 | 1% | -21%
CN1CCN(/C=N/c2c(C#N)cnn2Cc2ccccc2)CC1 | 24 | i | 10µM* | -2 | -3% | 17%
COC(=O)C1=C(C)NC(COC(N)=O)=C(C(=O)OC(C)C)C1c1cccc(Cl)c1Cl (stereo not given) | / | / | / | 4 | / | /
SMILES | Giardia kill | KB-3-1 cytotox | KB-V1 cytotox | PI4K2A inh | A549 tox | Nrf2 block
CN(C)/C=N/c1nc2ncc(-c3ccc(Cl)cc3)c(/N=C/N(C)C)n2n1 | -4 | ? | 6.5µM* | -1 | -1% | 2%
COc1ccc(CCN(Cc2ccccn2)C(=S)Nc2ccc(C)cc2)cc1OC | -2 | ? | 23µM* | 9 | -5% | -11%
COc1ccc(C(=O)c2sc(Nc3ccccc3)nc2N)cc1OC | -3 | ? | 15µM* | 1 | 1% | -9%
CCOC(=O)c1ccc2c(c1)N(CC)C(=O)c1ccccc1S2 | 15 | i | ? | 1 | 13% | -7%
Cc1cc(C(=O)N/N=C/c2c(C)[nH]n(-c3ccccc3)c2=O)n[nH]1 | -13 | i | i | -16 | -2% | 1%
CSc1ncccc1C(=O)OCC(=O)c1ccc(S(=O)(=O)N2CCCCC2)cc1 | -8 | i | 23µM* | 2 | 4% | 3%
Cc1ccc2[nH]c3c(N4CCN(Cc5ccccc5)CC4)ncnc3c2c1 | 18 | ? | 12µM* | 2 | ? | 9.2µM*
CCOc1ccccc1CNC(=O)c1ccc(NC(=O)N2CCSc3ncccc32)cc1 | / | i | i | 3 | 2% | 18µM*
Cc1cccc(CCN(C(=O)c2snc(C(N)=O)c2N)C(C(=O)NCC2CCCO2)c2ccc(F)cc2)c1 (stereo not given) | 9 | i | 21µM* | -1 | -11% | ?
CCOc1ccccc1-c1nc(CN2CCN(C(=O)c3ccco3)CC2)c(C)o1 | -8 | i | i | 10 | 4% | -1%
Nc1nc(-c2ccco2)nn1C(=O)c1ccc(F)cc1 | -4 | i | i | 3 | 4% | 18µM*
O=C1[C@@H](C2CCCCC2)[C@@H]2c3ccccc3C=NN2[C@@H]2c3ccccc3C=NN12 | / | / | / | 2 | / | /
CCC1(c2ccccc2)NC(=O)N(CC(=O)Nc2cccc(S(=O)(=O)N3CCCCC3)c2)C1=O (stereo not given) | 10 | i | i | -1 | -6% | -12%
O=C1CC(c2ccccc2)Cc2nc(N3CCc4ccccc4C3)ncc21 (stereo not given) | -4 | i | i | 5 | / | ?
O=C(NCCN1CCOCC1)c1cc(-c2ccc(Cl)cc2)on1 | -7 | i | 21µM* | 2 | -6% | 2%
CN(C(=O)CSC1=Nc2ccccc2C2=NC(c3ccccc3)C(=O)N12)C1CCCCC1 (stereo not given) | 0 | i | 5.2µM* | 19 | -18% | -40%
CCc1ccc(Nc2nc3ccccc3nc2NS(=O)(=O)c2ccccc2)cc1 | / | ? | 18µM* | 5 | -17% | 23µM*
